The results in this text go back to paper PMC7819943, “Rice protein-binding microarrays: a tool to detect cis-acting elements near promoter regions in rice”.

In all, about 39,000 sequences were measured (“fluorescence intensity (a.u.)”: median about 4,300, highest 2% from about 39,000 on). Shown is part of a subset that was picked to be rich in the highest values.

The assay deals with T1, OsSMF1 (Oryza sativa, UniProt Q6ZLB0 1-436).
T1 sequence: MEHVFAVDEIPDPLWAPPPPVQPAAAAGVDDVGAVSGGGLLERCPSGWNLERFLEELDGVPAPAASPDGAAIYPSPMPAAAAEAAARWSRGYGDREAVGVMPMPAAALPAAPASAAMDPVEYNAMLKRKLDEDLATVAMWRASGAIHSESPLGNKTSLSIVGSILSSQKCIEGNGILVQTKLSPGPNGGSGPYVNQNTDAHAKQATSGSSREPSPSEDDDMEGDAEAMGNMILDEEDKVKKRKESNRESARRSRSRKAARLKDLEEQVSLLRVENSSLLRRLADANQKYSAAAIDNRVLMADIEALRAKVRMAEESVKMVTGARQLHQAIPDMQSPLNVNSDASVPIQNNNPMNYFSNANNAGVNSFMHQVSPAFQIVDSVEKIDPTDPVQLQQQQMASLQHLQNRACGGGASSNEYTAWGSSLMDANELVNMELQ
Briefly: protein-binding microarray (RPBM); PBS, 2% BSA, 51.3 ng/ul salmon testes DNA, 50 uM zinc acetate, 200 nM TF, 25 C, 1 h; high values mean tight binding. The following applies: protein: recombinant; tags: N-terminal polyhistidine and DsRed monomer fusion (pET32a); chain copies: 2; label: CyDye5-dUTP incorporated in the synthesized complementary strand; 3' TTTTT single-stranded linker to array surface; dsDNA, one strand shown. The method, boiled down:
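An Axon 4000B scanner gave the binding signal as per-feature fluorescence intensity in arbitrary units. This followed washing of a custom Agilent array that had been incubated for 1 h at 25 °C with 200 nM protein in PBS, 2% BSA, salmon testes DNA and 50 µM zinc acetate. The proteins were transcription factors fused at the N-terminus to polyhistidine and DsRed, expressed in E. coli BL21-CodonPlus and purified on Ni–NTA.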
Turning to “CGCTGTGGTGTGCAGCGGCGGTGCCACGTCCCTATTTAAACGGAGTCACCTAGTGCAG”, the binding signal is 10900 fluorescence intensity (a.u.).
For “GTGGTGCTACAGTAAATATTTGCTAATGATAGATTAATTACGGAGTCACCTAGTGCAG”, the binding signal was 7300 fluorescence intensity (a.u.).
As for “GTGTAAAAGTTTTGACGTGTCACATCGGATATACGGACACCGGAGTCACCTAGTGCAG”, the binding signal was 15300 fluorescence intensity (a.u.).
“GATGGCGGTTTTGCTGATGTGGCGTTGACGTGCCGACCCGCGGAGTCACCTAGTGCAG”: the binding signal is 13200 fluorescence intensity (a.u.).
Regarding “GACTAATCAAACAATTTCCCTCGCTATTAGTCACTGACAGCGGAGTCACCTAGTGCAG”, the binding signal was 3590 fluorescence intensity (a.u.).
In the case of “ACATTCTAGCCATTCATTCTTCACACCTCATTTAATCCTACGGAGTCACCTAGTGCAG”, the binding signal was 3280 fluorescence intensity (a.u.).
As for “ATTTAATAGTCCGGGAGGCATGCTTACGGACAAGGACGAACGGAGTCACCTAGTGCAG”, the binding signal is 47100 fluorescence intensity (a.u.).
With “TTTCTCTGAACGACCGGCCACGTTAAACTAAGGCCAAGTCCGGAGTCACCTAGTGCAG”, the binding signal is 65500 fluorescence intensity (a.u.).
With “ATACAGTAAATATTTGCTAATGACGGATTAATTAGGCTTACGGAGTCACCTAGTGCAG”, the binding signal was 3790 fluorescence intensity (a.u.).
Next, “ACCGACGCGGACAGCCACAGTCCAGTCACACACCACACCACGGAGTCACCTAGTGCAG”: 5320 fluorescence intensity (a.u.); “ACAGCGTAGGCTTTTCTTTCACGTCACCACGCGTACGCGACGGAGTCACCTAGTGCAG”: 6560 fluorescence intensity (a.u.).
For “CTTCGCTCTCTTTTCCATTGCAGAGCCCTCACGCTTCCGCCGGAGTCACCTAGTGCAG”, the binding signal is 3570 fluorescence intensity (a.u.).
As to “GATTAAATGGAAGAGAGAATGAATAATTAAGATTTAAAGACGGAGTCACCTAGTGCAG”, the binding signal is 27400 fluorescence intensity (a.u.).
“ACAGGTGCACGCACACGTGCCGCATCAACCAGACAGCCACCGGAGTCACCTAGTGCAG”: the binding signal was 3360 fluorescence intensity (a.u.).
The result for “TTGATTGAAATTGGAGATGATGTGACTGAAAAGTTGTGTGCGGAGTCACCTAGTGCAG” reads 4220 fluorescence intensity (a.u.); that for “GAATTTACTTTAGCGGAGATTGAGCACTTTGTGGACCCAGCGGAGTCACCTAGTGCAG”, 52400 fluorescence intensity (a.u.); that for “GTATATATACACGTATACAAAGTTTATATATGACGTATACCGGAGTCACCTAGTGCAG”, 6040 fluorescence intensity (a.u.).
Consider “TATTTGTATTATGTTGCAAATGTTGCAATATATATATTTACGGAGTCACCTAGTGCAG”, for which the binding signal was 15300 fluorescence intensity (a.u.).
Regarding “CCGAGTGACGATGCAGCTGAGTCGGAGCGCAGCACGACTTCGGAGTCACCTAGTGCAG”, the binding signal was 4290 fluorescence intensity (a.u.).
In the case of “TATATATGGCCTTTGGTCTGCATAGCTGTCCACGTCATCACGGAGTCACCTAGTGCAG”, the binding signal is 42200 fluorescence intensity (a.u.).
In the case of “CGAAATAAGTAATTTACAGGGCTTTCTCTCTCTCGCTCACCGGAGTCACCTAGTGCAG”, the binding signal was 64400 fluorescence intensity (a.u.).
On to “TCTCCCCAGATTTCCCCTTCCATTCCGCCTCCCGATCGCTCGGAGTCACCTAGTGCAG”, for which the binding signal was 43300 fluorescence intensity (a.u.).
The result for “CGACGGCCACAACCGGTTGTGGCGGCGTCTGCGTTGGCAGCGGAGTCACCTAGTGCAG” reads 5430 fluorescence intensity (a.u.).
Consider “ACCGCATCACATCAAGCATCCACCAACCAACCCAACAACACGGAGTCACCTAGTGCAG”, for which the binding signal was 3910 fluorescence intensity (a.u.).
In the case of “CATCGAGAGGCTCCCGAGCATGGCCGAGATCGCCGAGGAGCGGAGTCACCTAGTGCAG”, the binding signal was 3500 fluorescence intensity (a.u.).
Next, “CCAACCCATCTCCACCGTCCATCTCCATCCGACGCCTCCCCGGAGTCACCTAGTGCAG”: 24300 fluorescence intensity (a.u.); “CTTCAGTCCTCGGCCCATTCTCCCTTCCTTTCAGCTGGCTCGGAGTCACCTAGTGCAG”: 45600 fluorescence intensity (a.u.); “TTCCATCCAGAGTGCGTCACGAACGCGCCAGTCGCCCGGTCGGAGTCACCTAGTGCAG”: 3990 fluorescence intensity (a.u.).
With “AGTTGAGCTCCTTGTCATTGATGAAGCTGCTGCTATTCCACGGAGTCACCTAGTGCAG”, the binding signal is 3740 fluorescence intensity (a.u.).
Next, “TGCTGAGTGAGTGATGAGTGTGCGAATGTGTGATCGATCGCGGAGTCACCTAGTGCAG”: 3860 fluorescence intensity (a.u.); “TTAGCCCTTCCTCTCCTGCTTCCGCCCTTCCATGGCAATGCGGAGTCACCTAGTGCAG”: 46700 fluorescence intensity (a.u.); “GTGTAGTTACCTTCTCGTAGGTGTCATCGAGGATGATGGCCGGAGTCACCTAGTGCAG”: 3910 fluorescence intensity (a.u.).
Turning to “GCAGGCGTCGGTTTCGCGGCTGGCAGCGGCGGCTCGCTCACGGAGTCACCTAGTGCAG”, the binding signal was 3200 fluorescence intensity (a.u.).
For the sequence “GATGTGACGTGATGTGATGGAAAGTTGGGAGTTGGGGAAACGGAGTCACCTAGTGCAG”, the binding signal was 6040 fluorescence intensity (a.u.).
Regarding “AATTGCCACGTAAGCGCCATGTCAGTGCCACGTCAAATTACGGAGTCACCTAGTGCAG”, the binding signal was 33800 fluorescence intensity (a.u.).
Next, “CCCTCCCTCCGCCTCCGCCCATCCAATTTCTTACCCCGTTCGGAGTCACCTAGTGCAG”: 3230 fluorescence intensity (a.u.); “GAGAATTTGCTACTAATTGACTTACCAATTTGGAATTTACCGGAGTCACCTAGTGCAG”: 46100 fluorescence intensity (a.u.).
The result for “CATCCACGTGGTGCCGCACCTAACCAGCGTAGCAGTTGCTCGGAGTCACCTAGTGCAG” reads 5710 fluorescence intensity (a.u.); that for “GCCTTCTTCCTCGCCTGCGGCCGTCTCCGCCACCTCGACCCGGAGTCACCTAGTGCAG”, 4040 fluorescence intensity (a.u.).
With “CATCGGTCATGGTGGCGTTGGTCATGTTGGCATGGCCGTCCGGAGTCACCTAGTGCAG”, the binding signal was 44000 fluorescence intensity (a.u.).
For the sequence “ACACAGATCTGCAACCAAAACAAATGCAACACTAAACACCCGGAGTCACCTAGTGCAG”, the binding signal was 26100 fluorescence intensity (a.u.).
For the sequence “GTTAATCTCAATAAAATACTTAGCTCCATAAATAATTTTGCGGAGTCACCTAGTGCAG”, the binding signal was 36700 fluorescence intensity (a.u.).
As to “GCCGGCGACGCTGCCGCCGTCACCACTACCGCTGCCGCGGCGGAGTCACCTAGTGCAG”, the binding signal was 4140 fluorescence intensity (a.u.).
Next, “CCGGACCAAAATGACGTGCCTTAGGCCGGGCCGCCAGCCTCGGAGTCACCTAGTGCAG”: 3830 fluorescence intensity (a.u.); “TAAATTTCAAATTCGTGCCACATAGGTCCTTTTCCTCACACGGAGTCACCTAGTGCAG”: 4670 fluorescence intensity (a.u.).
In the case of “CGAATAAGCCCTTAATGTGTACGTTATTTGGTTTATCCACCGGAGTCACCTAGTGCAG”, the binding signal is 3240 fluorescence intensity (a.u.).
Consider “AGTGGAAGCAGGTCTTTTACTGATCGATCAAGGTCTGATGCGGAGTCACCTAGTGCAG”, for which the binding signal is 16800 fluorescence intensity (a.u.).
The result for “CGCTGCTGCCGTCACAGAAGGTGCTGACATGGCCTGGGGTCGGAGTCACCTAGTGCAG” reads 7520 fluorescence intensity (a.u.).
As for “ATATACATATACATATATATACACACACACGTATACATAGCGGAGTCACCTAGTGCAG”, the binding signal was 4840 fluorescence intensity (a.u.).
As for “CTCAGTATATATGTTTTGAATTCATTATGACATCTTTACACGGAGTCACCTAGTGCAG”, the binding signal is 3360 fluorescence intensity (a.u.).
Turning to “GCGGTAGCCAAGCCTGCCACGTCAGCTCTCGCGCAACGTCCGGAGTCACCTAGTGCAG”, the binding signal is 34600 fluorescence intensity (a.u.).
Regarding “ATGACGATGGTTAATCCAAATAACATATTGGCCCGGGTTCCGGAGTCACCTAGTGCAG”, the binding signal was 49900 fluorescence intensity (a.u.).
“CTGTTATCTTTCAATAAACCAAGGGAATTTTAGTTTGTTCCGGAGTCACCTAGTGCAG”: the binding signal was 33200 fluorescence intensity (a.u.).
As to “AGATGGCGGCGGCGGCGCAGATCCGGCCTCCACGCGCGCACGGAGTCACCTAGTGCAG”, the binding signal is 3940 fluorescence intensity (a.u.).
